Data from PubChem BioAssay (NCI).
Compounds without any hit were thinned out: in the full panel of roughly 83,000, 20% have a hit.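 Single-dose data. Exposure time 48 hours. Values below 10 considered active.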 Calls of active or inactive are those of the source.

Experiments:
Experiment in all cases: NCI-60 one-dose screen, 48 h (100 = growth as untreated, 0 = no growth, -100 = all killed)
Settings in all cases: 10 µM unless noted
HCT-15 colon = tested on: HCT-15 colon
HT29 colon = tested on: HT29 colon
SNB-75 CNS = tested on: SNB-75 CNS
SNB-19 CNS = tested on: SNB-19 CNS
U251 CNS = tested on: U251 CNS
PC-3 prostate = tested on: PC-3 prostate
SK-MEL-5 melanoma = tested on: SK-MEL-5 melanoma
UACC-62 melanoma = tested on: UACC-62 melanoma
LOX IMVI melanoma = tested on: LOX IMVI melanoma
SK-MEL-28 melanoma = tested on: SK-MEL-28 melanoma

Measured: growth

CC(C)N1CCN(Cc2ccc3c(NNC(=O)c4ccccc4)nc4cc(F)ccc4n23)CC1
inactive: HCT-15 colon 31.7% | HT29 colon 31.3% | SNB-75 CNS 54.7% | SNB-19 CNS 29.7% | U251 CNS 17% | PC-3 prostate 36.9% | SK-MEL-28 melanoma 29.5%
active: SK-MEL-5 melanoma -8.08% | UACC-62 melanoma 7.2% | LOX IMVI melanoma 6.12%

COC1=CC(c2ccc[nH]2)=N/C1=C\c1[nH]c(C)c(C(=O)OCc2ccccc2)c1C
inactive: SNB-19 CNS 18.5% | PC-3 prostate 10.4%
active: HCT-15 colon -35.4% | HT29 colon -19.4% | SNB-75 CNS -21.4% | U251 CNS -47% | SK-MEL-5 melanoma -99.5% | UACC-62 melanoma -52.6% | LOX IMVI melanoma -90.6% | SK-MEL-28 melanoma -59.4%

COc1cc2c(c(OC)c1OC)CCC(c1cccc(C(=O)Nc3cccc(Br)c3)c1)O2 (stereo not given)
inactive: HCT-15 colon 67% | HT29 colon 58.1% | SNB-75 CNS 69% | SNB-19 CNS 81.6% | U251 CNS 71.5% | PC-3 prostate 49.1% | SK-MEL-5 melanoma 55.6% | UACC-62 melanoma 52.8% | LOX IMVI melanoma 74% | SK-MEL-28 melanoma 87.9%

CCOC(=O)C1=NN(c2ccccc2)C(=O)/C1=C\N1C(=O)CC(=O)NC1=S
inactive: HCT-15 colon 105% | HT29 colon 99.7% | SNB-75 CNS 10.6% | SNB-19 CNS 97.4% | U251 CNS 91% | PC-3 prostate 96.4% | SK-MEL-5 melanoma 99.6% | UACC-62 melanoma 87.5% | LOX IMVI melanoma 93.7% | SK-MEL-28 melanoma 114%

Cc1cccc(Cl)c1NC(=O)c1ccc2nc(NC(=O)NCCN(C)C)sc2c1
inactive: HCT-15 colon 99.3% | HT29 colon 80.1% | SNB-75 CNS 23.7% | SNB-19 CNS 105% | U251 CNS 80.4% | PC-3 prostate 62.2% | SK-MEL-5 melanoma 67.3% | UACC-62 melanoma 97.3% | LOX IMVI melanoma 91.5% | SK-MEL-28 melanoma 87.6%

CCCCC(=O)Nc1ncc(Cc2ccc(Cl)cc2)s1
inactive: HCT-15 colon 40.3% | HT29 colon 28.6% | SNB-75 CNS 46.5% | SNB-19 CNS 77.2% | U251 CNS 65.6% | PC-3 prostate 80.9% | SK-MEL-5 melanoma 80.3% | UACC-62 melanoma 49.6% | LOX IMVI melanoma 64.8% | SK-MEL-28 melanoma 74.2%

CCOC(=O)C#Cc1c(C(=O)OCC)nnn1[C@@H]1O[C@H](CO)[C@H]2OC3(CCCCC3)O[C@H]21
active: HCT-15 colon -38.8% | HT29 colon 7.93%
inactive: SNB-75 CNS 73.1% | SNB-19 CNS 96% | U251 CNS 104% | PC-3 prostate 86.7% | SK-MEL-5 melanoma 96.2% | UACC-62 melanoma 91.6% | LOX IMVI melanoma 20.1% | SK-MEL-28 melanoma 101%

O=C(c1ccccc1)C1C(=O)N2C(=S)N(c3ccccc3)C(=O)C2C1c1ccc(Cl)cc1 (stereo not given)
inactive: HCT-15 colon 105% | HT29 colon 111% | SNB-75 CNS 96.5% | SNB-19 CNS 93.8% | U251 CNS 98.4% | PC-3 prostate 86.7% | SK-MEL-5 melanoma 91.6% | UACC-62 melanoma 88% | LOX IMVI melanoma 90.2% | SK-MEL-28 melanoma 93.8%

COc1ccc(NC(=O)c2sc3nc(C)c(C(=O)/C=C/c4cccc(OC)c4)cc3c2N)cc1
inactive: SNB-75 CNS 11.2% | PC-3 prostate 55.2% | SK-MEL-5 melanoma 71.3% | UACC-62 melanoma 56.6% | SK-MEL-28 melanoma 80.7%
active: HCT-15 colon -12.8% | HT29 colon 1.21% | SNB-19 CNS 8.88% | U251 CNS 1.61% | LOX IMVI melanoma -73.1%

O=C(CSc1nc2sc3c(c2c(=O)n1-c1ccccc1)CCCCC3)N/N=C/c1ccc(F)cc1
active: SNB-75 CNS -65.4% | U251 CNS 6.96%
inactive: HCT-15 colon 48.6% | HT29 colon 26.2% | SNB-19 CNS 47.4% | PC-3 prostate 45.8% | SK-MEL-5 melanoma 50.7% | UACC-62 melanoma 83.5% | LOX IMVI melanoma 37.1% | SK-MEL-28 melanoma 48.9%

C=C1C(=O)O[C@H]2[C@H]1CC/C(COC(=O)NCc1cc[nH]c1)=C\CC[C@@]1(C)O[C@@H]21
inactive: HCT-15 colon 24.6% | HT29 colon 42.6% | SNB-75 CNS 70.4% | SNB-19 CNS 83.2% | U251 CNS 68.2% | PC-3 prostate 51.7% | SK-MEL-5 melanoma 91.2% | UACC-62 melanoma 39.6% | LOX IMVI melanoma 32.3% | SK-MEL-28 melanoma 54.6%

COc1ccc(N2CCC(=O)NC2=S)cc1
inactive: HCT-15 colon 102% | HT29 colon 105% | SNB-75 CNS 96.6% | SNB-19 CNS 105% | U251 CNS 103% | PC-3 prostate 107% | SK-MEL-5 melanoma 99.2% | UACC-62 melanoma 99.2% | LOX IMVI melanoma 94.8% | SK-MEL-28 melanoma 111%

N#CC1=C(N)Oc2c(sc3c(F)cccc23)C1c1ccc(F)cc1 (stereo not given)
inactive: HCT-15 colon 26% | SNB-19 CNS 27.3% | U251 CNS 22.2% | PC-3 prostate 28.7% | SK-MEL-5 melanoma 22.3% | UACC-62 melanoma 29.2% | LOX IMVI melanoma 32.2% | SK-MEL-28 melanoma 64%
active: HT29 colon 6.86% | SNB-75 CNS 6.01%
